Rows were chosen to be rich in hits. Some 8.9% of all compounds tested hit in one or more screens of this group.
DRD3 agonist – agonists of human D3 dopamine receptor; hit rate 0.58% among 410,000; max activation, %; AID 652048; D3R DiscoveRx beta-arrestin cells, luminescence, 90 min; in the data active = max activation above about 30%; note: 0% is about no effect
Target sequence (P35462 whole entry, looked up): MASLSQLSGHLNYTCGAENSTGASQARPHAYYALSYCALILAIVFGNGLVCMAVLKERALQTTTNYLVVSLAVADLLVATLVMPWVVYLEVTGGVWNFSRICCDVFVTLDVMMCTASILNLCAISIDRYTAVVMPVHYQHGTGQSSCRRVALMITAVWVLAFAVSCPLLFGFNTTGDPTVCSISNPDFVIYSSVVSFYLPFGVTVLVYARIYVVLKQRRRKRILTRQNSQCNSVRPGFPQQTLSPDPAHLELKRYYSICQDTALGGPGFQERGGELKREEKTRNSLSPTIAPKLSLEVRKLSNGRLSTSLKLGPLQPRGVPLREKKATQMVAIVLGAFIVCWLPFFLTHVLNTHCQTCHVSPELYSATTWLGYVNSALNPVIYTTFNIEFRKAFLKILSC
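Cells at 1500/well, incubated overnight, then treated with pinned compounds (dopamine as control) for 90 min at 37 degrees C. DiscoveRx reagent added for 30 - 60 minutes at room temperature; luminescence read.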
KB-3-1 tox – KB-3-1 parental cell cytotoxicity; KB-3-1 viability, CellTiter-Glo ATP luminescence, 72 h; Potency, µM (doses to about 46.1 µM), actives largely listed as cytotoxic; hit rate 1.4% among 400,000; AID 1347075; note: potency is the fitted concentration of half-maximal effect; % is set by controls: 0 for no effect and ±100 for the full control effect; nearly all actives have a fitted effect of over 60% in size
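KB-3-1 cells, DMEM (no phenol red) + 10% FBS; compound by pin transfer, 72 h, 37 °C. Readout: CellTiter-Glo luminescence after 10 min. Data normalized, curve-fitted.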
SW480 rerep – induces DNA re-replication in SW480 colon adenocarcinoma cells | SW480 DNA re-replication, Hoechst DNA content imaging, 48 h | Potency, µM (titrated, usually from 46.1 µM), for the others: at the top dose re-replication activation, actives largely listed as activators | hit rate 1.8% among 340,000; note: potency is the fitted concentration of half-maximal effect; % of control where 0% means no effect; nearly all actives have a fitted effect of over 55% in size
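Image-based DNA-content assay: after two days of treatment, nuclei were labelled with the DNA dye Hoechst and imaged, and hits were compounds raising the count of nuclei showing high fluorescence intensity.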
MCF10A rereplic – DNA re-replication induction in MCF 10a cells; MCF 10A DNA re-replication, Hoechst nuclear intensity, 48 h; Potency, µM (titrated, usually from 46.1 µM), without a hit: at the highest dose activity, positive = re-replication, hits mostly activators; hit rate 2.9% among 350,000; AID 624296; note: potency is the fitted concentration of half-maximal effect; % of control where 0% means no effect; nearly all actives have a fitted effect of over 50% in size
KB-V1 MDR tox – kills drug-selected multidrug resistant KB-V1 cells; KB-V1 MDR cells viability, CellTiter-Glo, 72 h; Potency, µM (doses to about 46.1 µM), hits mostly cytotoxic; AID 1347076; hit rate 3.4% among 400,000; note: potency is the fitted concentration of half-maximal effect; % is set by controls: 0 for no effect and ±100 for the full control effect; nearly all actives have a fitted effect of over 60% in size
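In this primary screen, KB-V1 cells overexpressing P-gp are incubated with library compounds (lowest to highest concentration) for 72 h at 37 degrees C before a luminescent ATP viability read.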
D3 antag – D3 dopamine receptor (human) antagonism; D3R cells, DiscoveRx beta-arrestin luminescence, antagonist mode; active compounds read low; max response, negative = inhibition, %; P35462; hit rate 2.5% among 360,000; in the data active = max response below about -50%; inconclusive = no clear call, values can overlap the other calls; note: % is set by controls: 0 for no effect and ±100 for the full control effect
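Cells expressing the human receptor were seeded at 1500 cells/well, incubated overnight at 37 degrees C in 5% CO2, then exposed to library compounds with dopamine controls for 90 minutes at 37 degrees C before luminescent detection.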
* = called active by the depositor; i = inactive; ? = inconclusive; . = not tested or not shown. Unless noted, calls come from the whole dose curve; as a rule, active = well fitted curve in the direction sought with a large enough effect; inconclusive = small, poorly fitted or top-dose-only effect, or another doubt; inactive = no such curve, though single readings can be large; an effect the other way counts as inactive or inconclusive.

SMILES	DRD3 agonist	KB-3-1 tox	SW480 rerep	MCF10A rereplic	KB-V1 MDR tox	D3 antag
O=C1NC[C@H](Cc2ccccc2)N(CC2CCN(CCCCc3ccccc3)CC2)C1=O	-46.0	i	-4.9%	-20.2%	i	-50.5*
O=C(NCCc1ccccn1)c1ccc(OC2CCN(CCc3ccccc3)CC2)cc1	-27.6	i	5.2%	5.1%	i	-61.6*
CC1Oc2ccc(C#N)cc2N(Cc2ccccc2OC(F)(F)F)C1=O (stereo not drawn)	0.2	i	.	.	i	6.1
CC(C)Cn1c(SCC(=O)N2CCN(C(=O)c3ccco3)CC2)nc2ccccc2c1=O	4.8	i	8.2%	0.651µM*	i	-2.9
NC(=O)c1ccccc1NC(=O)c1ccccc1Cl	-4.3	i	2.8%	8.7%	i	-24.2
Cc1ncc(CN2CCCC(C(=O)Nc3ccc(-c4cccc(F)c4)cc3)C2)n1C (stereo not drawn)	-9.4	?	?	23.1µM*	?	?
O=C(O)CCCC(=O)N1CCN(c2nc(-c3ccccc3)c3ccccc3n2)CC1	-1.5	i	?	5.7%	i	1.6
COCc1cc(CN2CCCC(C(=O)Nc3ccc(-c4ccco4)cc3)C2)ccc1OC (stereo not drawn)	-14.9	?	23.1µM*	1.7%	i	?
CCSc1n[nH]c2nc3c(c(=O)n12)C1(CCCCC1)Cc1ccccc1-3	5.0	i	-3.2%	5.17µM*	i	-0.5
Cc1ccc(C(=O)N(Cc2ccco2)Cc2sccc2C)cc1	5.7	.	.	.	.	.
CCCS(=O)(=O)c1nc(S(=O)(=O)c2ccc(C)cc2)c(NC)s1	-10.8	i	.	.	i	.
COc1ccc(NC(=O)COCc2cc(-c3ccco3)on2)cc1Cl	-16.1	?	.	.	i	.
CCCN1C(C(=O)c2ccccc2)=C(OC(=O)COc2ccc(C)cc2)c2ccccc2S1(=O)=O	-15.4	.	.	.	.	.
CCCC(=O)Nc1sc(C)c(-c2ccc(C(C)CC)cc2)c1C#N (stereo not drawn)	30.4*	i	1.8%	-14.1%	i	41.5
COc1ccc(N(C)C(=O)c2nn(-c3ccc(C)cc3)c(=O)n(C)c2=O)c(OC)c1	-8.5	i	.	.	i	.
Cc1ccc(NS(=O)(=O)c2ccc(C(=O)N3CCCCCC3)cc2)cc1	3.5	?	1.8%	4.0%	4.61µM*	6.4
CC1(C)Cc2c(C#N)c(N3CCN(C(=O)c4ccccc4Cl)CC3)nc(-c3ccco3)c2CS1	2.0	i	9.2µM*	5.8µM*	i	4.2
CC1CCN(c2nn3c(=O)c(C(=O)NCCc4ccc(Cl)cc4)cnc3s2)CC1	-7.1	i	.	.	i	.
CSc1nc(Oc2ccc3ccccc3c2)c2sccc2n1	-7.4	5.17µM*	20.6µM*	?	?	-21.3
O=C(NCc1ccc(F)cc1Cl)c1ccc(CSCc2ccccc2Cl)o1	-12.4	.	.	.	.	.
CCOC1=C2CN(S(=O)(=O)c3ccc(C)cc3)C(c3ccc(CC)cc3)CC2N(S(=O)(=O)c2ccc(C)cc2)C(c2ccc(CC)cc2)C1 (stereo not drawn)	6.7	1.03µM*	.	.	i	12.3
Cc1c(C(=O)N2CCC(c3nc4ccccc4s3)CC2)oc2ccc(Cl)cc12	-4.7	i	.	.	i	.
CC(C)(C)N/N=C/c1cc(Cl)cc([N+](=O)[O-])c1O	-16.2	?	-8.9%	21.0%	?	-110.2*
COc1ccc(C(=O)CN2C(=O)c3ccccc3S2(=O)=O)cc1	0.0	i	-10.0%	0.7%	i	1.6
CN(C)CC(CCCCC(CN(C)C)C(=O)c1ccccc1)C(=O)c1ccccc1 (stereo not drawn)	-12.8	?	10.3µM*	?	i	2.9
CCOc1ccc(NC(=O)CSc2ncc3c(n2)-c2ccccc2N(Cc2ccccc2C)S3(=O)=O)cc1	3.3	i	.	.	i	.
CC(Oc1ccc(Cl)cc1Cl)C(=O)Nc1cccnc1 (stereo not drawn)	-2.5	i	-9.4%	-0.9%	i	-52.5*
O=C(Cn1nnc(-c2ccccc2)n1)N/N=C/c1cccc([N+](=O)[O-])c1O	5.2	?	?	7.5%	i	-9.4

Compound activity deposited in PubChem BioAssay by National Center for Advancing Translational Sciences (NCATS).
